According to the supplement of paper PMC10037445:
Over roughly 2,900 compounds, “NF-kB SEAP reporter activity, fold change vs agonist alone” has its median near 0.99; the highest 2% begin near 2.6. The full list was thinned out, with the highest values kept by preference.

Columns and labels:
RAW-Dual [1] = assay: NF-kB SEAP reporter activity, fold change vs agonist alone; higher = enhanced NF-kB activity; conditions: library stock concentration (final ~1000-fold dilution): 10 mM
Outline: (§1)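 RAW-Dual macrophages were seeded in DMEM at 50,000 cells/well in 384-well plates, given 50 nL of library stock by pin tool, and given a PRR agonist 1 h later. Plates were held at 37 °C, 5% CO2 for 20 hours, after which supernatant was read for IRF by QuantiLuc luminescence and for NF-κB by QuantiBlue absorbance at 620 nm. Reporter activity is expressed as fold change over wells that received agonist alone. A well was called cytotoxic when IncuCyte confluency fell below 70% of agonist controls in both mask sets.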

RAW-Dual [2] = assay: NF-kB SEAP reporter activity, fold change vs agonist alone; cytotoxicity flag (confluency mask): not cytotoxic; higher = enhanced NF-kB activity
Outline: as §1

RAW-Dual [3] = assay: NF-kB SEAP reporter activity, fold change vs agonist alone; cytotoxicity flag (confluency mask): cytotoxic (confluency <70% of control); higher = enhanced NF-kB activity
Outline: as §1

[4] = cytotoxicity flag (confluency mask): not cytotoxic, agonist: Imiquimod (TLR7) […]
[5] = cytotoxicity flag (confluency mask): not cytotoxic, agonist: MPLA (TLR4) […]
[6] = agonist: ODN 1826 (TLR9) 0.5 ug/mL
[7] = agonist: Pam2CSK4 (TLR2/6) 0.1 ug/mL
[8] = agonist: Pam3CSK4 (TLR2/1) 0.1 ug/mL

## CS(=O)(=O)O.Cc1c(O)cccc1C(=O)NC(CSc1ccccc1)C(O)CN1CC2CCCCC2CC1C(=O)NC(C)(C)C (stereo not drawn)
RAW-Dual [1]; [4]
  NF-kB SEAP reporter activity: 2.13
RAW-Dual [1]; [5]
  NF-kB SEAP reporter activity: 2.22

## CC(C)(C)NC(=O)C1CN(Cc2cccnc2)CCN1CC(O)CC(Cc1ccccc1)C(=O)NC1c2ccccc2CC1O.O=S(=O)(O)O (stereo not drawn)
RAW-Dual [1]; [4]
  NF-kB SEAP reporter activity: 1.07
RAW-Dual [1]; [5]
  NF-kB SEAP reporter activity: 1.21

## CC(C)(C)NC(=O)C1CN(Cc2cccnc2)CCN1CC(O)CC(Cc1ccccc1)C(=O)NC1c2ccccc2CC1O.O=S(=O)(O)O (stereo not drawn) (library stock concentration (final ~1000-fold dilution): 10 mM)
RAW-Dual [2]; agonist: LPS (TLR4) 0.1 ug/mL
  NF-kB SEAP reporter activity: 1.3
RAW-Dual [2]; [6]
  NF-kB SEAP reporter activity: 1.15
RAW-Dual [2]; [7]
  NF-kB SEAP reporter activity: 1.2
RAW-Dual [2]; [8]
  NF-kB SEAP reporter activity: 1.34

## CS(=O)(=O)O.Cc1c(O)cccc1C(=O)NC(CSc1ccccc1)C(O)CN1CC2CCCCC2CC1C(=O)NC(C)(C)C (stereo not drawn) (library stock concentration (final ~1000-fold dilution): 10 mM)
RAW-Dual [2]; agonist: LPS (TLR4) 0.1 ug/mL
  NF-kB SEAP reporter activity: 4.08
RAW-Dual [2]; [6]
  NF-kB SEAP reporter activity: 1.02
RAW-Dual [2]; [7]
  NF-kB SEAP reporter activity: 0.418
RAW-Dual [2]; [8]
  NF-kB SEAP reporter activity: 0.656

## C=C(C)C(=O)Nc1cccc(-c2ncnc3[nH]cc(C(=O)OCC)c23)c1 (library stock concentration (final ~1000-fold dilution): 10 mM)
RAW-Dual [2]; agonist: LPS (TLR4) 0.1 ug/mL
  NF-kB SEAP reporter activity: 1.36
RAW-Dual [2]; [6]
  NF-kB SEAP reporter activity: 1.14
RAW-Dual [2]; [7]
  NF-kB SEAP reporter activity: 1.44
RAW-Dual [2]; [8]
  NF-kB SEAP reporter activity: 1.27

## C=C(C)C(=O)Nc1cccc(-c2ncnc3[nH]cc(C(=O)OCC)c23)c1
RAW-Dual [1]; [4]
  NF-kB SEAP reporter activity: 1.01
RAW-Dual [1]; [5]
  NF-kB SEAP reporter activity: 1.18

## C=C1C(=O)OC2/C=C(\C)CC/C=C(\C)CCC12 (stereo not drawn) (library stock concentration (final ~1000-fold dilution): 10 mM)
RAW-Dual [2]; agonist: LPS (TLR4) 0.1 ug/mL
  NF-kB SEAP reporter activity: 0.231
RAW-Dual [2]; [6]
  NF-kB SEAP reporter activity: 0.213
RAW-Dual [2]; [7]
  NF-kB SEAP reporter activity: 0.153
RAW-Dual [2]; [8]
  NF-kB SEAP reporter activity: 0.197

## C=C1C(=O)OC2/C=C(\C)CC/C=C(\C)CCC12 (stereo not drawn)
RAW-Dual [1]; [4]
  NF-kB SEAP reporter activity: 0.262
RAW-Dual [1]; [5]
  NF-kB SEAP reporter activity: 0.198

## CC(=O)ON=C1C(c2c(O)[nH]c3cc(Br)ccc23)=Nc2ccccc21 (library stock concentration (final ~1000-fold dilution): 10 mM)
RAW-Dual [2]; agonist: LPS (TLR4) 0.1 ug/mL
  NF-kB SEAP reporter activity: 3.28
RAW-Dual [2]; [6]
  NF-kB SEAP reporter activity: 1.19
RAW-Dual [2]; [7]
  NF-kB SEAP reporter activity: 1.55
RAW-Dual [2]; [8]
  NF-kB SEAP reporter activity: 1.41

## CC(=O)ON=C1C(c2c(O)[nH]c3cc(Br)ccc23)=Nc2ccccc21
RAW-Dual [1]; [4]
  NF-kB SEAP reporter activity: 1.07
RAW-Dual [1]; [5]
  NF-kB SEAP reporter activity: 1.48

## CCN(CC)CCOC(=O)C(Cc1cccc2ccccc12)CC1CCCO1.O=C(O)C(=O)O (stereo not drawn) (library stock concentration (final ~1000-fold dilution): 10 mM)
RAW-Dual [2]; agonist: LPS (TLR4) 0.1 ug/mL
  NF-kB SEAP reporter activity: 1.08
RAW-Dual [2]; [6]
  NF-kB SEAP reporter activity: 0.731
RAW-Dual [2]; [7]
  NF-kB SEAP reporter activity: 0.761
RAW-Dual [2]; [8]
  NF-kB SEAP reporter activity: 1.01

## CCN(CC)CCOC(=O)C(Cc1cccc2ccccc12)CC1CCCO1.O=C(O)C(=O)O (stereo not drawn)
RAW-Dual [1]; [5]
  NF-kB SEAP reporter activity: 0.821

## Nc1nc(NCCNc2ncc(-n3ccnc3)c(-c3ccc(Cl)cc3Cl)n2)ccc1[N+](=O)[O-]
RAW-Dual [1]; [4]
  NF-kB SEAP reporter activity: 2.49
RAW-Dual [1]; [5]
  NF-kB SEAP reporter activity: 2.25

## Nc1nc(NCCNc2ncc(-n3ccnc3)c(-c3ccc(Cl)cc3Cl)n2)ccc1[N+](=O)[O-] (library stock concentration (final ~1000-fold dilution): 10 mM)
RAW-Dual [2]; agonist: LPS (TLR4) 0.1 ug/mL
  NF-kB SEAP reporter activity: 2.5
RAW-Dual [2]; [6]
  NF-kB SEAP reporter activity: 2.96
RAW-Dual [2]; [7]
  NF-kB SEAP reporter activity: 1.46
RAW-Dual [2]; [8]
  NF-kB SEAP reporter activity: 2.83

## Cc1cncc(CN2CCC(=C3c4ccc(Cl)cc4CCc4cccnc43)CC2)c1.O=C(O)/C=C/C(=O)O (library stock concentration (final ~1000-fold dilution): 10 mM)
RAW-Dual [3]; agonist: LPS (TLR4) 0.1 ug/mL
  NF-kB SEAP reporter activity: 0.652
RAW-Dual [3]; [6]
  NF-kB SEAP reporter activity: 0.37
RAW-Dual [3]; [7]
  NF-kB SEAP reporter activity: 0.456
RAW-Dual [3]; [8]
  NF-kB SEAP reporter activity: 0.408

## Cc1cncc(CN2CCC(=C3c4ccc(Cl)cc4CCc4cccnc43)CC2)c1.O=C(O)/C=C/C(=O)O
RAW-Dual [1]; cytotoxicity flag (confluency mask): cytotoxic (confluency <70% of control), agonist: Imiquimod (TLR7) […]
  NF-kB SEAP reporter activity: 1.02
RAW-Dual [1]; cytotoxicity flag (confluency mask): cytotoxic (confluency <70% of control), agonist: MPLA (TLR4) […]
  NF-kB SEAP reporter activity: 0.719

## CCC1OC(=O)C(C)C(OC2CC(C)(OC)C(O)C(C)O2)C(C)C(OC2OC(C)CC(N(C)C)C2O)C(C)(O)CC(C)CN(C)C(C)C(O)C1(C)O.O.O (stereo not drawn) (library stock concentration (final ~1000-fold dilution): 10 mM)
RAW-Dual [2]; agonist: LPS (TLR4) 0.1 ug/mL
  NF-kB SEAP reporter activity: 1.49
RAW-Dual [2]; [6]
  NF-kB SEAP reporter activity: 0.371
RAW-Dual [2]; [7]
  NF-kB SEAP reporter activity: 0.896
RAW-Dual [2]; [8]
  NF-kB SEAP reporter activity: 0.978

## CCC1OC(=O)C(C)C(OC2CC(C)(OC)C(O)C(C)O2)C(C)C(OC2OC(C)CC(N(C)C)C2O)C(C)(O)CC(C)CN(C)C(C)C(O)C1(C)O.O.O (stereo not drawn)
RAW-Dual [1]; [4]
  NF-kB SEAP reporter activity: 0.506
RAW-Dual [1]; [5]
  NF-kB SEAP reporter activity: 1.46
